Bioassay records: PubChem, Columbia University Molecular Screening Center
VCAM1 TNFa inh: reduces TNF alpha induced VCAM1 expression in HUVEC | HUVEC TNFa-induced VCAM-1 immunofluorescence, high-content imaging | inhibition, % at 2 µM | 0.48% of 95,000 active;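 active means inhibition above the batch mean plus 3 SD, with images confirmed as a hit by eye, cut at about 37% in these data; inconclusive means inhibition above that limit but hit not confirmed in images; inactive means inhibition not above that limit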;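 further: 0% = TNF-stimulated DMSO wells and 100% = unstimulated control wells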
HUVEC tox TNFa: toxic to HUVEC cells under TNF alpha stimulation | cell count reduction, % at 2 µM | AID 848 | HUVEC TNFalpha-stimulated, Hoechst cell count, imaging | 0.17% of 93,000 active;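 active means cell count reduction exceeding the screen mean by over 5 SD, scaled to untreated wells per plate, cut at about 78% in these data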;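 further: cells counted after 24 h of TNF alpha exposure following the 1 h pretreatment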
F-actin modifier: modifiers of cytoskeleton assembly | HUVEC TNFa F-actin phalloidin imaging, high content | inhibition, % at 2 µM | 0.18% of 91,000 active | AID 836;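 active means inhibition above the batch mean plus 3 SD and confirmed as a hit by visual image inspection, cut at about 30% in these data, passing the limit was not always enough; inconclusive means above the inhibition threshold but rejected on visual inspection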
E-sel TNF inh: TNF alpha driven E-selectin expression inhibition | HUVEC TNFa-induced E-selectin immunofluorescence, high content | inhibition, % at 2 µM | 0.71% of 120,000 active;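 active means inhibition above the batch mean plus 3 SD, and confirmed as a hit on visual image review, cut at about 43% in these data; inconclusive means passes the inhibition cutoff but fails visual image review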;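 further: 0% = TNF-stimulated DMSO wells and 100% = unstimulated control wells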
Active calls of the source: *; ? = inconclusive; . = no result shown. Sampled rows, rich in hits. Any-hit rate of the full collection: about 1.2%.

SMILES	VCAM1 TNFa inh	HUVEC tox TNFa	F-actin modifier	E-sel TNF inh
Cc1nc(NCCc2ccccc2)c(C#N)c(C)c1[N+](=O)[O-]	.	.	.	-7.1
CCOc1ccccc1/C=N/Nc1ccccc1[N+](=O)[O-]	58.8*	22.0	-7.3	4.4
Cc1cc(OCc2nc(-c3ccncc3)no2)cc(C)c1Cl	.	.	.	-31.6
CCOC(=O)C1CCN(Cc2ccccc2C)CC1	-10.6	-39.7	30.3*	7.7
Cc1nnc2n(C3CCCCC3)c(=O)c3c4c(sc3n12)CCC4	2.8	-26.1	-15.7	.
CN(C)c1ccc(C(=O)c2ccc(O)cc2O)cc1	22.4	-4.4	-13.3	-6.3
Cc1cc(-c2ccccc2)nc(N2CCC(C(=O)NCC3CCCCC3)CC2)n1	11.9	-0.4	-16.1	-27.4
CCOc1cc(/C=N\NC(=O)Cc2ccccc2)ccc1OCC(=O)Nc1ccc(C)c(C)c1	52.3*	15.1	-15.4	-8.8
Cc1cc(NC(=O)CSc2n[nH]c(N)n2)no1	.	.	.	67.0*
CCOC(=O)C1CCCN(C(=O)CNC(=O)Cn2ccc3ccccc3c2=O)C1 (configuration not stated)	.	.	.	-26.0
CCN(CC)S(=O)(=O)c1ccc(NC(=O)C(C)N(c2ccc(OC)cc2)S(C)(=O)=O)cc1 (configuration not stated)	?	100.0*	?	6.7
COc1cccc(N2CC(C(=O)Nc3nnc(SCc4ccccn4)s3)CC2=O)c1 (configuration not stated)	.	.	.	-22.7
Fc1ccccc1SCc1nnc(-c2ccccc2Br)o1	.	.	.	67.7*
Cc1ccc(S(=O)(=O)Nc2cc(C(=O)NCCN3CCCC3)ccc2N2CCCCC2)cc1	73.9*	87.6*	-20.5	.
Cc1c(Cl)cccc1-n1ccnc1SCC(=O)O	94.2*	78.3*	-31.4	.
CCOc1ccc(/C=C/[N+](=O)[O-])c2ccccc12	26.9	8.5	3.8	-2.6
O=c1c(-c2ccc(Br)cc2)coc2c(CN3CCOCC3)c(O)ccc12	62.2*	32.3	5.3	-9.0
COc1cc(NC(=O)Cc2nn(C)c(=O)c3ccccc23)cc(OC)c1OC	5.2	-8.5	11.1	50.1*
CCOC(=S)N/C(=N\S(=O)(=O)c1ccc(C)cc1)c1ccccc1	1.5	-1.8	-19.2	-30.1
COc1cccc(N2CC(C(=O)Nc3nnc(SCC(=O)c4ccccc4)s3)CC2=O)c1 (configuration not stated)	.	.	.	60.6*
COC(=O)Nc1nc(-c2ccccc2)c(C(=O)c2ccc(Cl)cc2)s1	4.6	-6.5	4.5	30.3
Clc1ccc(Nc2ccc(-n3ccnc3)nn2)cc1Cl	16.9	-20.8	4.9	65.0*
Cc1cccc(C)c1NC(=O)CN(C)C(=O)/C=C/c1cccs1	.	.	.	93.2*
CCOC(=O)Nc1nc(-c2ccccc2)c(C(=O)c2ccccc2)s1	78.1*	58.0	0.3	-8.2
CCc1nnc(NC(=O)CCC(=O)N2CCN(C3CCCCC3)CC2)s1	14.7	-5.7	-28.5	18.2
SMILES	VCAM1 TNFa inh	HUVEC tox TNFa	F-actin modifier	E-sel TNF inh
O=C(O)c1ccccc1NS(=O)(=O)c1ccc2c3c(cccc13)C(=O)N2	.	.	.	-0.7
COc1cccc(N2CCN(c3ncnc4c3[nH]c3ccc(F)cc34)CC2C)c1 (configuration not stated)	51.5*	26.1	-0.5	96.7*
CCOC(=O)C1CCCN(C(=S)Nc2cccc(Cl)c2C)C1 (configuration not stated)	.	.	.	16.9
CC1CCN(S(=O)(=O)c2ccc3c(c2)C(=NO)c2cc(S(=O)(=O)N4CCC(C)CC4)ccc2-3)CC1	9.9	-6.9	-29.4	.
Cc1ccc(Nc2nc(-c3c(C)nc4ccccn34)cs2)cc1	93.2*	75.4	-69.6	1.1
CCOC(=O)c1ccc2[nH]c3c(c2c1)CCCCC3=O	-6.5	4.8	-4.0	-23.5
COc1ccc(C2CC(=O)C(C=NCCN3CCN(C(=S)Nc4ccccc4)CC3)=C(O)C2)cc1OC (configuration not stated)	.	.	.	3.5
CCOC(=O)C1(Cc2ccccc2Cl)CCN(C(=O)CCn2ccnc2C)CC1	.	.	.	3.4
COc1ccc2[nH]c(=O)c(CN(Cc3ccc4c(c3)OCO4)C(C)=O)cc2c1	-5.3	35.2	36.1*	0.3
O=C(CCN1C(=O)/C(=C\c2ccccc2Cl)SC1=S)N1CCN(c2ccccc2)CC1	5.3	5.1	7.8	58.2*
CCc1cccc(CC)c1NC(=O)COC(=O)c1cccc(-c2ccc(OC(C)=O)cc2)c1	.	.	.	73.7*
COc1ccccc1C(=O)Nc1nnn(C)n1	53.2	78.3*	-32.1	.
Cc1ccc(-c2cnc(NC(=O)c3cccc(Br)c3)s2)c(C)c1	4.6	13.4	1.4	-22.4
O=C1c2ccccc2-c2ncnc3cccc1c23	5.6	2.6	11.4	64.7*
Cc1ccc(NC(=O)Cn2nnc(-c3ccccc3NC(=O)c3cccs3)n2)cc1	60.3*	55.2	-2.8	-69.8
CC(=O)C1=C(C)NC(SCc2cccc3ccccc23)=C(C#N)C1c1ccco1 (configuration not stated)	.	.	.	67.0*
CCOc1ccccc1NC(=O)/C=C/c1ccccc1[N+](=O)[O-]	.	.	.	8.5
COc1ccc(Cc2nnc(SCC(=O)NC3CCCC3)o2)cc1	15.7	-26.9	4.0	54.3*
Cc1cc(C)nc(SC2=CS(=O)(=O)c3ccccc32)n1	38.4	-5.4	-1.2	-33.0
Cc1ccc(OCC(=O)N/N=C\c2cn(C)c3ccccc23)c([N+](=O)[O-])c1	7.3	-2.5	3.7	-57.0
Cc1c(N=C/C=C2\N(C)c3ccccc3C2(C)C)c(=O)n(-c2ccccc2)n1C	18.2	-2.6	5.5	62.6*
Clc1ccc(-c2nnc(-c3ccco3)o2)cc1	-9.5	-11.7	-1.0	77.0*
Cc1oc2c(CN3CCOCC3)c(O)ccc2c(=O)c1-c1ccc(Br)cc1	28.6	-40.4	2.3	4.0
Cc1cc(C)nc(NC(=NCCc2c[nH]c3ccccc23)NC(=O)Nc2cccc([N+](=O)[O-])c2)n1	.	.	.	-12.8
FC(F)(F)c1cc(-c2ccc3c(c2)OCO3)nc(NCc2ccco2)n1	77.6*	78.5*	-6.9	18.8
SMILES	VCAM1 TNFa inh	HUVEC tox TNFa	F-actin modifier	E-sel TNF inh
CCCN1CCc2[nH]c(=S)[nH]c(=O)c2C1	.	.	.	67.9*
Cc1ccc(NC2SC(=O)N(CC(=O)O)C2=O)cc1 (configuration not stated)	11.6	1.5	1.2	-3.1
O=C(NOC(=O)c1ccccc1Cl)c1cccs1	8.3	-0.4	0.8	14.9
O=C(COC(=O)CCc1ccc(S(=O)(=O)N2CCOCC2)cc1)NC1CCCC1	.	.	.	62.9*
Cc1cccnc1N(C(=O)Nc1ccccc1)C1=NCC(C)(C)S1	42.1*	57.2	7.7	-4.9
O=C(Cc1ccc(F)cc1)Nc1c2c(nn1-c1cccc(Cl)c1)CS(=O)C2 (configuration not stated)	-5.0	-3.7	4.5	-13.3
COc1cccc(C(C)NC(=O)c2c(F)cccc2Cl)c1 (configuration not stated)	.	.	.	61.5*
COc1ccc(NC(=O)Cn2nnc(-c3ccccc3NC(=O)c3cccs3)n2)cc1	-2.7	-11.7	-6.4	7.2
